High-throughput results as filed in PubChem BioAssay.
Compounds with a hit are over-represented: about 5.6% of the library has one in this group of screens.
M18AAP inhibitor – PfM18AAP enzyme inhibition; recombinant PfM18AAP, H-Glu-NHMec fluorogenic cleavage; inhibition, % at 7.35 µM; 290,000 tested, 1.2% active;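 active means inhibition above the campaign mean inhibition over all tested compounds plus 3 SD, cut at about 28% in these data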
ALR inh – blocks human ALR sulfhydryl oxidase activity; P55789; inhibition, % (concentration not given with the values); purified ALR, DTT oxidation, H2O2 HRP-luminol luminescence; AID 485317; 290,000 tested, 3.8% active;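 active means mean replicate inhibition above about 79%, with every replicate also reaching it, limit read from the data; inconclusive means only one of the two criteria met; inactive means mean below limit and not every replicate reaching it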
Target sequence (P55789 whole entry, looked up): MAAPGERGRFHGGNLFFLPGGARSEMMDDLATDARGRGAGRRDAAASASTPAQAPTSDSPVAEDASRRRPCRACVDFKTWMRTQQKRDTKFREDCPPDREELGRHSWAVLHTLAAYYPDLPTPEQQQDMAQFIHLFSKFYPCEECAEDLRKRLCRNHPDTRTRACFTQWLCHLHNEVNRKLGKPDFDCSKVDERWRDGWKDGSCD
H9c2 protect – protects H9c2 cardiomyocytes from peroxide injury; AID 588492; protection from H2O2 cell death, % at 20 µM; H2O2 injury protection, ATPLite, 2 h; 360,000 tested, 0.63% active;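 active means compounds giving at least 50% protection of heart cells from peroxide-induced death in the single-dose screen, raw or plate-pattern-corrected value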
PfGluPho inh – PfG6PD (Plasmodium falciparum) enzyme inhibition; PfGluPho enzyme, NADPH resazurin-diaphorase fluorescence; inhibition, % at 20 µM; 350,000 tested, 0.78% active; AID 504690;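 active means inhibition reaching at least a set limit at 20 µM in the primary screen, cut at about 59% in these data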
PHOSPHO1 block – inhibitors of human PHOSPHO1 phosphatase; Q8TCT1; recombinant PHOSPHO1, absorbance phosphatase assay; 290,000 tested, 1.1% active; inhibition, % at 13.3 µM; in the data active means inhibition above about 60%
Target sequence (Q8TCT1 whole entry, looked up): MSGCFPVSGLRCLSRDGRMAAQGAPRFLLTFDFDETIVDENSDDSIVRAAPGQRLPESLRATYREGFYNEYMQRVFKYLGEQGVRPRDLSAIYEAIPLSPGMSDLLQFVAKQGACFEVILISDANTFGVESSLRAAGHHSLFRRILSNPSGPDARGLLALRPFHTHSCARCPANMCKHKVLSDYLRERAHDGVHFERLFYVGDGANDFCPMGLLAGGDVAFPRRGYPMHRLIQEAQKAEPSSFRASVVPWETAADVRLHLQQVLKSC
Of the large screens only hits and unclear results are named; the others gave an inactive call.

COc1ccc(-c2nc(CSCC(=O)N3CCC4(CC3)OCCO4)c(C)o2)cc1OC	ALR inh 99.8
O=C1NC(=S)SC1=Cc1ccc(N(CCCl)CCCl)cc1	none (no result: M18AAP inhibitor, ALR inh, PHOSPHO1 block)
CCN(CC)C(=O)c1ccc2c(c1)C1C(Cl)C(Sc3ccccc3[N+](=O)[O-])CC1C(C(=O)O)N2 (configuration not stated)	ALR inh 97.0
S=C(NCCc1ccccc1)N1Cc2cc(N3CCCCC3)ccc2-n2nncc2C1	none (no result: M18AAP inhibitor, ALR inh, PfGluPho inh, PHOSPHO1 block)
O=C1NC(=O)C(CCc2ccncc2)(CCc2ccncc2)C(=O)N1CCc1ccc(F)cc1	none
Cc1ccc(N2C(=O)NC(=O)C3(Cc4ccccc4N4CCN(c5ccccc5)CC43)C2=O)cc1 (configuration not stated)	PHOSPHO1 block 72.5
C[C@H](CO)N1C[C@H](C)[C@@H](CN(C)C(=O)Oc2ccccc2)OCc2cnnn2CCCC1=O	none (no result: M18AAP inhibitor, ALR inh, PHOSPHO1 block)
CCOc1ccc2[nH]c(=O)c(CN(CCO)C3(c4nnnn4C4CCCCC4)CCCCC3)cc2c1	H9c2 protect 78.5
C=C1C(=O)OC2CCN3CC=C(COC(=O)C(C)(O)C4(CO4)C1C)C23 (configuration not stated)	none (no result: M18AAP inhibitor, ALR inh, PfGluPho inh, PHOSPHO1 block)
CCC(C)n1c(O)c(/C=N/Nc2ccccc2)c(=O)[nH]c1=S (configuration not stated)	ALR inh 99.9
c1ccc(CCN2CCC(N3CCN(c4ccccc4)CC3)CC2)cc1	ALR inh 98.9
COc1ccc(-n2c(O)c(/C=C3\C=Nc4ccc(Br)cc43)c(=O)[nH]c2=O)cc1	none
COc1cc2c3c(c1OC)Oc1ccc(cc1)C[C@H]1c4c(cc(OC)c(OC)c4Oc4ccc(cc4)C[C@@H]3N(C)CC2)CCN1C	none (no result: M18AAP inhibitor, ALR inh, PHOSPHO1 block)
CNC(=O)CSP(=S)(OC)OC	none (no result: M18AAP inhibitor, ALR inh, PHOSPHO1 block)
FC(F)(F)c1ccc2c(c1)N(CCCN1CCN(CCCl)CC1)c1ccccc1S2	ALR inh 99.2, PHOSPHO1 block 63.9
Cc1cc(C)c(C)c(C(O)(C(=O)O)c2ccccc2)c1 (configuration not stated)	none (no result: M18AAP inhibitor, ALR inh, PHOSPHO1 block)
COc1cc2c(cc1O)C[C@H]1c3c(cc(O)c(OC)c3-2)CCN1C	ALR inh 98.1 (no result: M18AAP inhibitor, PHOSPHO1 block)
COc1ccc(-n2nnnc2C(c2cccc3ccccc23)N2CCC3(CC2)C(=O)NCN3c2ccccc2)cc1 (configuration not stated)	none (no result: M18AAP inhibitor, ALR inh, PfGluPho inh, PHOSPHO1 block)
COP(=S)(OC)SCN1C(=O)c2ccccc2C1=O	PHOSPHO1 block 77.0 (no result: ALR inh)
CCCCN(Cc1ccccc1)C1CCN(CCc2ccccc2)CC1	none (no result: ALR inh)
COC(=O)C1=C(c2ccc(OCc3ccccc3)cc2)C[C@@H]2CC[C@H]1N2C(=O)NCc1ccc(F)cc1	none (no result: M18AAP inhibitor, ALR inh, PHOSPHO1 block)
CN1C(=O)C(Cc2cccc3ccccc23)C(=O)N(C)C1=O	none
C[n+]1ccc(-c2ccncc2)cc1	PHOSPHO1 block 91.7
CCCCn1nnnc1C(CCSC)N1CCC2(CC1)C(=O)NCN2c1ccccc1 (configuration not stated)	none (no result: M18AAP inhibitor, ALR inh, PfGluPho inh, PHOSPHO1 block)
O=P1(c2ccccc2)CC=CC1	none (no result: M18AAP inhibitor, ALR inh, PfGluPho inh, PHOSPHO1 block)
CNC(=O)Oc1cccc(-c2cn3cc(OC(=O)NC)ccc3n2)c1	M18AAP inhibitor 31.0
CCC(c1nnnn1C1CCCC1)N1CCC2(CC1)C(=O)NCN2c1ccccc1 (configuration not stated)	none (no result: M18AAP inhibitor, ALR inh, PfGluPho inh, PHOSPHO1 block)
CCN1C(=O)CC(=O)N(CC)C1=S	none (no result: M18AAP inhibitor, ALR inh, PHOSPHO1 block)
c1coc(CN2Cc3ccccc3-n3nncc3C2)c1	none (no result: M18AAP inhibitor, ALR inh, PHOSPHO1 block)
CCOP(=O)(OCC)C(O)c1ccc(OC)c(OC)c1 (configuration not stated)	ALR inh 98.8
COc1ccc(OC(=O)N(C)C[C@@H]2OCc3ccccc3-c3c(n(C)c4ccccc34)C(=O)N([C@H](C)CO)C[C@@H]2C)cc1	none (no result: M18AAP inhibitor, ALR inh, PHOSPHO1 block)
COc1ccc(C(c2nnnn2C2CCCCC2)N2CCC3(CC2)C(=O)NCN3c2ccccc2)cc1 (configuration not stated)	none (no result: M18AAP inhibitor, ALR inh, PfGluPho inh, PHOSPHO1 block)
COc1ccc(-n2c(O)c(/C=C3\C=Nc4ccc(Br)cc43)c(=O)[nH]c2=O)c(OC)c1	ALR inh 96.9
COc1ccc2c(c1)NP(=S)(Oc1ccccc1)N2 (configuration not stated)	ALR inh 98.4
CC(=O)N1CCCSC1=Nc1ccccc1	none (no result: ALR inh)
Cc1oc(-c2cccs2)nc1CSCC(=O)N1CCC2(CC1)OCCO2	ALR inh 99.1
CN(CC1COc2ccccc2O1)c1nc(-c2cccnc2)nc2ccccc12 (configuration not stated)	H9c2 protect 90.4 (no result: PHOSPHO1 block)
CN1OC[C@@H]2CN[C@H](c3ccc(Br)cc3)C[C@@H]21	none (no result: M18AAP inhibitor, ALR inh, PHOSPHO1 block)
N#CC1c2ccccc2-n2nncc2CN1Cc1cc(Cl)cc(Cl)c1 (configuration not stated)	none (no result: M18AAP inhibitor, ALR inh, PHOSPHO1 block)
c1ccc(C2(NC3=NCCO3)CCCCC2)cc1	none (no result: M18AAP inhibitor, ALR inh, PHOSPHO1 block)
O=C1C2CCN(CC2)[C@@H]1Cc1ccc2ccccc2c1O	ALR inh 81.3
CNC(=O)Oc1ccc2c(c1)C(=O)c1ccccc1CO2	none
COC(=O)C(O)(c1ccc2c(c1)CCCN2)C(F)(F)F (configuration not stated)	ALR inh 96.6
CC(C)CN1Cc2ccccc2-n2nncc2C1	none (no result: M18AAP inhibitor, ALR inh, PHOSPHO1 block)
Cc1cc2c(C(C)C)c(O)c(O)c(C=O)c2c(O)c1-c1c(C)cc2c(C(C)C)c(O)c(O)c(C=O)c2c1O	M18AAP inhibitor 31.8 (no result: ALR inh, PfGluPho inh)
CSC1=NP(=S)(SC)N2CCCC2=C1C#N (configuration not stated)	none
CC(C)CCCn1c(O)c(/C=C2/C=CC=N2)c(=O)[nH]c1=O	ALR inh 97.5
O=C1NC(=O)C(CCc2ccncc2)(CCc2ccncc2)C(=O)N1CCc1ccccc1	PHOSPHO1 block 62.8
c1ccc(-c2ccncc2)cc1	none (no result: M18AAP inhibitor, ALR inh, PHOSPHO1 block)
Cc1cc(C(=O)OC(C)C(=O)Nc2ccccc2)c(C)n1C1CC1 (configuration not stated)	none (no result: M18AAP inhibitor, ALR inh, PHOSPHO1 block)
Cn1cnc([N+](=O)[O-])c1Sc1ccc([N+](=O)[O-])cc1	ALR inh 97.4
CCCCn1c(O)c(C=NCCCn2ccnc2)c(=O)[nH]c1=O	none
Cc1ccccc1N1C(=O)NC(=O)/C(=C\c2cc(Br)c(N3CCOCC3)o2)C1=O	M18AAP inhibitor 41.2
CCOC(=O)CNC(=O)N1Cc2ccccc2-n2nncc2C1	none (no result: M18AAP inhibitor, ALR inh, PHOSPHO1 block)
C=CC12CN(C)C3C4COC(CC41)C1(C(=O)Nc4ccccc41)C32 (configuration not stated)	none (no result: M18AAP inhibitor, ALR inh, PfGluPho inh, PHOSPHO1 block)
COC(=O)CSC1=NP(=S)(SCC(=O)OC)N2CCCC2=C1C#N (configuration not stated)	ALR inh 98.1, PHOSPHO1 block 67.4
N#C/C(N)=C(/N)C#N	ALR inh 98.5 (no result: M18AAP inhibitor, PHOSPHO1 block)
c1ccc2oc(-c3ccc4c(c3)CNCc3cnnn3-4)cc2c1	none (no result: M18AAP inhibitor, ALR inh, PfGluPho inh, PHOSPHO1 block)
Cc1ccc2c(c1Cl)NC(C(=O)O)C1CC(Sc3ccccc3[N+](=O)[O-])C(Cl)C21 (configuration not stated)	ALR inh inconclusive
CCOc1ccccc1N=C1SCCCN1C	PHOSPHO1 block 92.4
